# According to PubChem BioAssay (Tox21):
# “And” between values parts separate entries of the source, which are not always exact repeats. Equal values may be shown once. Results filed as inconclusive are left out. Unmarked numbers belong to inactive results. The source made the active and inactive calls. Calls follow the shape of the dose curve; as a rule, active = well fitted cell-killing curve with a large enough effect in the repeat runs; inconclusive = weak or mixed curves; inactive = no such curve, though single readings can be large or run the other way.
# Test: qHTS assay to identify small molecule agonists of the peroxisome proliferator-activated receptor delta (PPARd) signaling pathway - cell viability counter screen (AID 743211); also: nearly all actives have a fitted effect of over 55% in size
# Details: PPARd-bla HEK293H viability, CellTiter-Glo luminescence, 17 h; series mostly up to 62.6 µM; activity change, negative = cytotoxicity: at the top concentration
# Text: U.S. Tox21 Program National Center for Advancing Translational Sciences [NCATS] NIH Chemical Genomics Center [NCGC] U.S. Environmental Protection Agency [EPA] National Institutes of Environmental Health Sciences [NIEHS] National Toxicology Program [NTP] U.S. Food and Drug Administration [FDA] Tox21 Assay Overview: The peroxisome proliferator-activated receptors (PPARs) are lipid-activated transcription factors of the nuclear receptor superfamily with three distinct subtypes namely PPAR alpha, PPAR delta (PPARd) and PPAR gamma. All these subtypes heterodimerizes with Retinoid X receptor (RXR) and have different physiological functions. […] To identify the compounds that activate PPAR-delta signaling, GeneBLAzer PPAR delta UAS-bla HEK293H cell line (Invitrogen, Carlsbad, CA, USA) containing a beta-lactamase reporter gene under the control of an Upstream Activator Sequence (UAS) was used to screen the Tox21 compound library. The cytotoxicity of the Tox21 compound library against the PPARd-bla cell line was tested in parallel by measuring the cell viability using CellTiter-Glo assay (Promega, Madison, WI) in the same wells.
# Tox21 Assay Protocol Summary: PPARd-bla cells were dispensed at 3000 cells/6uL/well in 1536-well black wall/clear bottom plates using a Multidrop Combi (Thermo Fisher Scientific, Waltham, MA) dispenser. After the assay plates were incubated at 37 C and 5% CO2 for 5 h, 23 nL of compounds dissolved in DMSO, positive controls or DMSO only was transferred to the assay plate by a Pintool station (Kalypsys, San Diego, CA). The assay plates were incubated at 37C for 17 h. After 1 uL of LiveBLAzerTM B/G FRET substrate was added using a Bioraptr Flying Reagent Dispenser (FRD) workstation (Beckman Coulter, Indianapolis, IN, USA), the plates were incubated at room temperature for 2 h, and fluorescence intensity was measured by an Envision plate reader (PerkinElmer, Shelton, CT). For cell viability readout that measures cytotoxicity, 3 ul/well of CellTiter-Glo reagent was added into the assay plates using a Bioraptr FRD. After 30 min incubation at room temperature, the luminescence intensity in the plates was measured using a ViewLux plate reader (PerkinElmer).
# % is scaled to controls: 0 for no effect and ±100 for the full control effect; potency is read from the fitted curve at half-maximal effect.
Structure (SMILES),"activity change, negative = cytotoxicity",Potency
CC(CC(C(N)=O)(c1ccccc1)c1ccccc1)N(C)C (stereo not given),-10%,–
Clc1ccc(Cl)c(Cl)c1,–,inactive
CC(C)(C)OOC(C)(C)CCC(C)(C)OOC(C)(C)C,-1.46%,–
NP(N)(=O)NC(=O)c1ccc(F)cc1,-0.811%,–
Nc1c(Br)cc(Br)c2c1C(=O)c1ccccc1C2=O,14% [at 29.1 µM],–
CCC(=O)O[C@@H]1C=C2CCC3C(CCC4(C)C3CC[C@@H]4OC(=O)CC)C2CC1 (stereo not given in full),3.7%,–
O=C(Cc1ccccc1)OCCc1ccccc1,2.36%,–
O=C(O)C(Cl)(Cl)Br,-0.997% [at 81.1 µM],–
CCCN(CCOc1c(Cl)cc(Cl)cc1Cl)C(=O)n1ccnc1,-18.8%,–
C=CCOCC1CO1 (stereo not given),-0.842%,–
Cc1cccc(C)c1NC1=NCCCS1,-4.88%,–
c1ccc2c(c1)sc1ccccc12,1.72%,–
Nc1cccc2ccccc12,–,inactive
Clc1ccc2ccccc2c1,0.255% [at 81.1 µM],–
C1CS1,-16.6% [at 81.1 µM],–
CC(C)CCCCCCCOC(=O)c1ccccc1C(=O)OCCCCCCCC(C)C,-20.9%,–
CCNC(=O)NC(=O)/C(C#N)=N/OC,-6.13%,–
CN1CC[C@]23c4c5ccc(O)c4O[C@H]2[C@@H](O)CC[C@H]3[C@H]1C5,3.01% [at 81.1 µM],–
C=CCc1ccc(OC(=O)Cc2ccccc2)c(OC)c1,-1.95%,–
CC(C)OC(=O)Cc1ccccc1,8.15% [at 81.1 µM],–

Structure (SMILES),"activity change, negative = cytotoxicity",Potency
O=C(O)C(F)(F)C(F)(F)C(F)(F)C(F)(F)C(F)(F)C(F)(F)C(F)(F)C(F)(F)F,-27.5%,–
C=C(Cl)Cl,3.9% [at 81.1 µM],–
O=C(O)c1ccc(=O)[nH]c1,-1.67%,–
OCCCl,1.62%,–
CCC(C)(C)c1ccc(O)c(C(C)(C)CC)c1,–,19.3 µM (active) and 19.5 µM (active)
C=CCSSCC=C,1.12%,–
C[C@]12C=CC3=C4CCC(=O)C=C4CC[C@H]3[C@@H]1CC[C@@H]2O,-4.47%,–
C=CC(=O)NC(C)(C)CC(C)=O,-0.399%,–
CC[N+]1(C)CCCC(OC(=O)C(O)(c2ccccc2)c2ccccc2)C1 (stereo not given),2.64%,–
CC(C)(C)NCC(O)c1cc(Cl)c(N)c(C(F)(F)F)c1 (stereo not given),0.833%,–
O=C(N/N=C/c1ccc([N+](=O)[O-])o1)c1cc([N+](=O)[O-])cc([N+](=O)[O-])c1O,3.08%,–
COc1ccccc1N1CCNCC1,4.9%,–
CCCCC(CC)CO[N+](=O)[O-] (stereo not given),1.59%,–
O=S(=O)(c1ccccc1)c1ccccc1,-12.6%,–
O=C(O)CCCOc1ccc(Cl)cc1Cl,-15%,–
N#CC(C#N)=Cc1ccc(O)c(O)c1,3.72%,–
O=C(O)COc1cc(Cl)c(Cl)cc1Cl,-0.0829%,–
O=C(N[C@H]1CN2CCC1CC2)c1ccc2c(c1)OCCO2,-1.6%,–
COCc1cnc(C2=NC(C)(C(C)C)C(=O)N2)c(C(=O)O)c1 (stereo not given),4.91%,–
CCCSP(=S)(OCC)Oc1ccc(SC)cc1 (stereo not given),8.13%,–
